# Experimental data taken from PubChem BioAssay.
# Experiments:
# [1] = test system: Human papillomavirus type 1a protein E7 (residues 44-93); experiment: HPV1a E7 fragment binders on microarrays, primary screen, biochemical, small-molecule microarray, residues 44-93, 635 nm fluorescence (AID 1108); conditions: small-molecule microarray binding, fluorescence 635 nm; higher = more signal;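 note: E7 fragment applied at 1 µg/mL in TBST for 1 h at 4 C; score combines spot fluorescence with its signal to noise ratio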
# [2] = modulators of HCV replicon luciferase signal, primary screen, HCV replication inhibitor project, Huh7 cells, luciferase reporter (AID 1109); conditions: 48 h, higher = more signal;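 note: huh7 hepatoma cells harbouring a luciferase neomycin HCV replicon reporter; luciferase luminescence as measure of HCV replicon replication; test concentration not given here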
# [3] = target: Left-right determination factor 2 (Homo sapiens) (UniProt O00292); experiment: LEFTY2 binders on small-molecule microarrays, primary screen, biochemical, small-molecule microarray, 635 nm fluorescence scan (AID 1110); conditions: LEFTY2 binding, higher = more signal
# Sequence of Left-right determination factor 2 (Homo sapiens) (O00292 whole entry, looked up): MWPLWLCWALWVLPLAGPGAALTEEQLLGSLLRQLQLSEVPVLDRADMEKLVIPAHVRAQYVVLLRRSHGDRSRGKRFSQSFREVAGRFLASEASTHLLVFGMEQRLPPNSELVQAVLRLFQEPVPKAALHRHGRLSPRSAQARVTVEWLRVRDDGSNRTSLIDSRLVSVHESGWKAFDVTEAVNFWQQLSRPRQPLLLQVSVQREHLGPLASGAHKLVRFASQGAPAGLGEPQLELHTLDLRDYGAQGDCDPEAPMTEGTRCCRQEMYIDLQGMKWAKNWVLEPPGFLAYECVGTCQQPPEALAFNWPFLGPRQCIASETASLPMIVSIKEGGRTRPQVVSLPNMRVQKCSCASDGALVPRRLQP
# [4] = target: Calmodulin-1 (Homo sapiens) (UniProt P0DP23); experiment: CALM1 binders on microarrays, EGTA buffer, profiling panel, biochemical, small-molecule microarray, Cy5-labelled CALM1 (AID 1111); conditions: Cy5-CALM1 binding fluorescence, higher = more signal;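 note: labelled calmodulin applied in Tris saline Tween buffer holding calcium plus EGTA and DTT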
# [5] = target: Calmodulin-1 (Homo sapiens) (UniProt P0DP23); experiment: calcium-bound CALM1 binders on microarrays, profiling panel, artefact control for SMM control-protein annotation, biochemical, small-molecule microarray, Cy5-labelled CALM1, plus calcium (AID 1112); conditions: Cy5-CALM1 binding fluorescence, higher = more signal;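 note: score merges spot fluorescence with signal to noise from triplicate slides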
# [6] = small-molecule microarray binders of probe aWnt5a, primary screen, biochemical, biotinylated probe, 635/667 nm fluorescence (AID 1113); conditions: higher = more signal;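 note: score merges 667 nm fluorescence intensity with signal-to-noise per printed feature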
# [7] = small-molecule microarray binders of probe aShh, primary screen, biochemical, biotinylated probe, 635/667 nm fluorescence (AID 1114); conditions: higher = more signal;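 note: probe is biotin-labelled aShh protein from a stem cell growth factor screen; measures binding of labelled protein to compounds printed on the slide; score merges feature fluorescence at 667 nm with signal-to-noise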
# [8] = small-molecule microarray binders of probe aNog, primary screen, biochemical, biotinylated probe, 635/667 nm fluorescence (AID 1115); conditions: higher = more signal;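 note: probe is biotinylated aNog protein used at 0.15 µg/mL for 1 h at 4 C; z-score combines 667 nm fluorescence of each spot with its signal to noise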
# [9] = target: Torsin-1A-interacting protein 1 (Homo sapiens) (UniProt Q5JTV8); experiment: LAP1 binders from COS7 cell lysate, primary screen, small-molecule microarray, 635/667 nm fluorescence (AID 1116); conditions: COS7-hLAP1 lysate binding, 635 nm fluorescence, higher = more signal
# Sequence of Torsin-1A-interacting protein 1 (Homo sapiens) (Q5JTV8 whole entry, looked up): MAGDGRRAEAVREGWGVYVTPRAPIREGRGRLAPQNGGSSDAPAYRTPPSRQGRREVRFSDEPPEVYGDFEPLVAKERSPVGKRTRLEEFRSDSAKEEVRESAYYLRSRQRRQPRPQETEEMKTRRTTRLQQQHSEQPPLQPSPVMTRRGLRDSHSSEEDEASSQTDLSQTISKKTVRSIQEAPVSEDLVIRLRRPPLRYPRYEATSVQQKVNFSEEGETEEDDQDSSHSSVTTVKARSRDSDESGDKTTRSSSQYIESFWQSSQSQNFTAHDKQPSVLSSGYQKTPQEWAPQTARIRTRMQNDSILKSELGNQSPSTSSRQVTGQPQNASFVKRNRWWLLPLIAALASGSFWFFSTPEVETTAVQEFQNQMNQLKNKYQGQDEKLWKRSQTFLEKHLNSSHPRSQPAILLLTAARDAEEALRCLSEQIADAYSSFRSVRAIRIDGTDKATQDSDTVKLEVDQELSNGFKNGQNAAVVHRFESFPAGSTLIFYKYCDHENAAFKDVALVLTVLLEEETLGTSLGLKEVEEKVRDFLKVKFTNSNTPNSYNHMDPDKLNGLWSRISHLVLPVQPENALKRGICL
# [10] = target: Alpha-bungarotoxin (Bungarus multicinctus) (UniProt P60615); experiment: alpha-bungarotoxin binders on microarray, profiling panel, artefact control for SMM control protein annotation, biochemical, small-molecule microarray, Alexa647 label, 635/667 nm fluorescence (AID 1117); conditions: alpha-BTX-A647 binding fluorescence, higher = more signal
# Sequence of Alpha-bungarotoxin (Bungarus multicinctus) (P60615 whole entry, looked up): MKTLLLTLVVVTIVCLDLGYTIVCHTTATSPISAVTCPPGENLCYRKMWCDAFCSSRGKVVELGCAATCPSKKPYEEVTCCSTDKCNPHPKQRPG
smiles,measurement,setting,value
NCCCCCCNC(=O)[C@H]1C[C@H]2C(=O)N[C@@H](Cc3ccccc3)C(=O)N2[C@H]1c1ccc(O)cc1,composite z-score,[1],0.74
same,z-score,[2],0.914
same,composite z-score,[3],0.338
same,composite z-score,[4],1.44
same,composite z-score,[5],1.17
same,composite z-score,[6],-0.0033
same,composite z-score,[7],-0.1
same,composite z-score,[8],-0.0496
same,composite z-score,[9],1.21
same,composite z-score,[10],1.55
CC(=O)N1Cc2ccccc2C[C@]2(N=C(c3ccc(OCCCO)cc3)O[C@@H]2c2ccccc2)C1=O,composite z-score,[1],1.1
same,z-score,[2],-1.56
same,composite z-score,[3],0.179
same,composite z-score,[4],1.01
same,composite z-score,[5],0.446
same,composite z-score,[6],-0.13
same,composite z-score,[7],0.163
same,composite z-score,[8],0.682
same,composite z-score,[9],1.78
same,composite z-score,[10],1.64
COCCOC(=O)N1C(=O)[C@@]2(c3cc(C#CCC(C(=O)OC)C(=O)OC)ccc31)[C@H](c1ccc(OCCO)cc1)N1[C@H](c3ccccc3)[C@H](c3ccccc3)OC(=O)[C@H]1[C@@H]2C(=O)N1CCN(c2ncccn2)CC1,composite z-score,[1],1.17
same,z-score,[2],-1.46
same,composite z-score,[3],0.603
same,composite z-score,[4],1.41
same,composite z-score,[5],0.377
same,composite z-score,[6],-0.0236
same,composite z-score,[7],0.184
same,composite z-score,[8],0.363
same,composite z-score,[9],1.33
same,composite z-score,[10],1.85
C=CC[C@@]12N=C(c3ccc(OCCCO)cc3)O[C@@H]1c1ccccc1N(CCS(=O)(=O)c1ccccc1)C2=O,composite z-score,[1],1.38
same,z-score,[2],-0.925
same,composite z-score,[3],0.526
same,composite z-score,[4],1.69
same,composite z-score,[5],0.727
same,composite z-score,[6],-0.0303
same,composite z-score,[7],0.147
same,composite z-score,[8],-0.0569
same,composite z-score,[9],0.676
same,composite z-score,[10],0.448
COc1cc(CO)cc(I)c1O[C@H]1C=C(C(=O)NCCO)C[C@@H](N(CC2CCCCC2)C(=O)c2ccc(C(F)(F)F)cc2)[C@@H]1O,composite z-score,[1],1.15
same,z-score,[2],-1.54
same,composite z-score,[3],0.402
same,composite z-score,[4],0.0208
same,composite z-score,[5],-0.21
same,composite z-score,[6],-0.087
same,composite z-score,[7],-0.2
same,composite z-score,[8],-0.144
same,composite z-score,[9],0.465
same,composite z-score,[10],-0.8
CC=CC(O)C1C=CC2C(=O)N(c3ccccc3)C(=O)C2N1Nc1ccc([N+](=O)[O-])cc1 (stereo not given),composite z-score,[1],1.21
same,z-score,[2],0.0112
same,composite z-score,[3],0.382
same,composite z-score,[4],-0.107
same,composite z-score,[5],-0.654
same,composite z-score,[6],-0.0685
same,composite z-score,[7],0.0469
same,composite z-score,[8],-0.124
same,composite z-score,[9],0.643
same,composite z-score,[10],0.529
C[C@@H](OCc1ccccc1)C1NC(=O)[C@@]23C(=O)N[C@@H](Cc4ccccc4)C2[C@H](C)[C@@]2(C)O[C@H]2C3/C=C/C/C=C\CNC(=O)CNC1=O (stereo not given in full),composite z-score,[1],-0.816
same,z-score,[2],-0.712
same,composite z-score,[3],0.367
same,composite z-score,[4],-1.15
same,composite z-score,[5],-1.02
same,composite z-score,[6],-0.199
same,composite z-score,[7],-0.179
same,composite z-score,[8],-0.323
same,composite z-score,[9],-0.143
same,composite z-score,[10],-1.56
CC(C)(C)OC(=O)CC[C@]1(C(=O)N2CCOCC2)N=C(c2ccc(OCCCO)cc2)O[C@H]1c1ccccc1,composite z-score,[1],0.79
same,z-score,[2],-0.304
same,composite z-score,[3],-0.356
same,composite z-score,[4],0.0137
same,composite z-score,[5],-0.031
same,composite z-score,[6],-0.0459
same,composite z-score,[7],-0.27
same,composite z-score,[8],-0.375
same,composite z-score,[9],1.07
same,composite z-score,[10],0.109
CC(C)C(=C=CC[C@@H](O)c1ccccc1OCCO)C[C@@H](O)COCc1ccccc1,composite z-score,[1],0.247
same,z-score,[2],-1.21
same,composite z-score,[3],0.639
same,composite z-score,[4],0.277
same,composite z-score,[5],0.652
same,composite z-score,[6],-0.128
same,composite z-score,[7],-0.0769
same,composite z-score,[8],0.583
same,composite z-score,[9],0.573
same,composite z-score,[10],-0.345
CC=CC(O)C1C=CC2C(=O)N(C)C(=O)C2N1Nc1ccc([N+](=O)[O-])cc1[N+](=O)[O-] (stereo not given),composite z-score,[1],-0.0226
same,z-score,[2],-0.121
same,composite z-score,[3],-0.324
same,composite z-score,[4],-0.086
same,composite z-score,[5],-0.541
same,composite z-score,[6],-0.148
same,composite z-score,[7],0.166
same,composite z-score,[8],0.0471
same,composite z-score,[9],-0.345
same,composite z-score,[10],-0.297
COC(=O)[C@H](Cc1ccccc1)N1CC(/C=C/C2CC2)=C[C@@H]1[C@@H](O)Cc1ccccc1,composite z-score,[1],1.31
same,z-score,[2],-1.33
same,composite z-score,[3],1.04
same,composite z-score,[4],0.48
same,composite z-score,[5],-0.513
same,composite z-score,[6],0.0079
same,composite z-score,[7],-0.0035
same,composite z-score,[8],0.131
same,composite z-score,[9],0.0412
same,composite z-score,[10],0.737
COc1ccc([Si](C)(C)[C@@H]2[C@@H](CCn3cc([C@H](O)c4ccccc4)nn3)O[C@]3(C(=O)N(Cc4ccc(N5CCOC5=O)cc4)c4ccccc43)[C@H]2C)cc1,composite z-score,[1],1.11
same,z-score,[2],-2.29
same,composite z-score,[3],0.846
same,composite z-score,[4],0.142
same,composite z-score,[5],-0.488
same,composite z-score,[6],-0.0179
same,composite z-score,[7],0.0224
same,composite z-score,[8],-0.0675
same,composite z-score,[9],1.74
same,composite z-score,[10],1.06
C=C(C(=O)CC[C@H](OC(C)=O)c1cccc(OCCO)c1)C(C)C,composite z-score,[1],-0.521
same,z-score,[2],-1.01
same,composite z-score,[3],-0.728
same,composite z-score,[4],-0.765
same,composite z-score,[5],-0.608
same,composite z-score,[6],-0.206
same,composite z-score,[7],-0.117
same,composite z-score,[8],-0.107
same,composite z-score,[9],-0.397
same,composite z-score,[10],1.98
C=CCOC(=O)[C@@H]1[C@H]2C(=O)O[C@H](c3ccccc3)[C@H](c3ccccc3)N2[C@H](c2ccc(OCCOC(=O)[C@H]3C[C@H]4C(=O)N[C@@H](CC(C)C)C(=O)N4[C@H]3c3ccc(O)cc3)cc2)[C@@]12C(=O)Nc1ccc(I)cc12,composite z-score,[1],0.719
same,z-score,[2],-0.866
same,composite z-score,[3],0.808
same,composite z-score,[4],0.0847
same,composite z-score,[5],-0.481
same,composite z-score,[6],-0.0478
same,composite z-score,[7],0.235
same,composite z-score,[8],0.135
same,composite z-score,[9],0.859
same,composite z-score,[10],2
CC(C)(C)N1CC=CC23O[C@@H]4C=CCOC(=O)[C@@H]4[C@H]2C(=O)N(CCCO)[C@@H]3C1=O (stereo not given in full),composite z-score,[1],-0.62
same,z-score,[2],0.104
same,composite z-score,[3],-2.12
same,composite z-score,[4],-1.03
same,composite z-score,[5],0.392
same,composite z-score,[6],-0.232
same,composite z-score,[7],-0.297
same,composite z-score,[8],-0.425
same,composite z-score,[9],0.412
same,composite z-score,[10],-2.03
[N-]=[N+]=NCc1ccccc1C[C@@]1(C(=O)NCCN2CCOCC2)N=C(c2ccc(OCCCO)cc2)O[C@@H]1c1ccccc1N=[N+]=[N-],composite z-score,[1],1.4
same,z-score,[2],-3.07
same,composite z-score,[3],-0.429
same,composite z-score,[4],1.16
same,composite z-score,[5],0.415
same,composite z-score,[6],0.168
same,composite z-score,[7],0.0141
same,composite z-score,[8],0.78
same,composite z-score,[9],0.948
same,composite z-score,[10],1.89
COCCCNC(=O)[C@@]1(Sc2ccc(C)cc2)CC(=O)N(Cc2cc(C(F)(F)F)cc(C(F)(F)F)c2)[C@@H]1c1ccc(CO)cc1,composite z-score,[1],1.07
same,z-score,[2],-0.168
same,composite z-score,[3],-0.223
same,composite z-score,[4],0.0267
same,composite z-score,[5],-0.683
same,composite z-score,[6],-0.096
same,composite z-score,[7],0.0136
same,composite z-score,[8],-0.0069
same,composite z-score,[9],0.156
same,composite z-score,[10],2.13
